Structures are written as SMILES. Where “and” joins values, the source holds several entries; their conditions need not be identical. Equal values may be shown once. Results filed as inconclusive are left out. Calls of active or inactive are those of the source. Unless noted, the call rests on the fitted dose curve; in most records, active means well fitted curve in the direction sought with a large enough effect; inconclusive means small, poorly fitted or top-dose-only effect, or another doubt; inactive means no such curve, though single readings can be large; an effect the other way counts as inactive or inconclusive.

The values below come from PubChem BioAssay (NCATS).

In experiment [1] the target is Mitogen-activated protein kinase 10 (Mus musculus) (UniProt Q61831). The experiment is described as follows: JNK3 AlphaScreen Assay (AID 530; active means well fitted curve in either direction with a large enough effect, not every such curve was filed as active;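 further: kinase came from lysate of stimulated human HepG2 cells; signal reports phosphorylation of biotinylated GST-cJun 1-79 at Ser73 with 10 µM ATP; on the % scale 0 is the no-effect control and ±100 the full control effect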). The essentials:
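Phosphorylation of biotinylated GST-cJun(1-79) at Ser73 is measured by AlphaScreen proximity luminescence. Enzyme is JNK3 in HepG2 lysates activated with interleukin-1beta and tumor necrosis factor alpha; ATP is 10 uM final.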

The nature of experiment [2]: Cell Viability - LYMP1-002 - Assay at 16 hr (AID 948).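 Further: 0% = DMSO alone and full effect = 92 µM tetraoctylammonium bromide.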 Put shortly:
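ATP luminescence (CellTiter-Glo) was measured after 16 hr compound exposure at 37 C of 2500 lymphoblastoid LYMP1-002 cells per well. Concentration-response curves were fitted with the Hill equation to give AC50.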

Experiment [3] in a line: Cell Viability - LYMP2-005 (AID 967). Further: potency means the concentration at half of the fitted maximal effect. Put shortly:
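LYMP2-005 human lymphoblastoid cells (2500/well) were treated with compounds for 24 h at 37 C. Intracellular ATP was then measured by CellTiter-Glo luminescence after 30 min at room temperature. AC50 values came from Hill-equation fits of qHTS concentration-response data.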

A short description of experiment [4]: Cell Viability - LYMP2-006 (AID 978). Further: nearly all actives have a fitted effect of over 60% in size. Further: potency means the concentration at half of the fitted maximal effect. The essentials: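 Potency values are Hill-fit AC50s for decreases in intracellular ATP (CellTiter-Glo luminescence). LYMP2-006 lymphoblastoid cells, 2500 per well, were exposed to compound in complete culture medium for 24 hr at 37 C.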
A short description of experiment [5]: Cell Viability - LYMP2-007 (AID 979).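 Further: cells exposed to compound for 24 h before reading; nearly all actives have a fitted effect of over 60% in size.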 Further: potency means the concentration at half of the fitted maximal effect. Put shortly:
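Cells are seeded at 2500 per well and rested 5 hr. Compounds are then added over a concentration series for 24 hr at 37 C. CellTiter-Glo is added for 30 min at room temperature before luminescence reading.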

A short description of experiment [6]: Cell Viability - LYMP2-012 (AID 982).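 Further: cellular ATP by luciferase luminescence where a drop means cytotoxicity; cells exposed to compound for one day before reading; nearly all actives have a fitted effect of over 55% in size.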 Further: potency means the concentration at half of the fitted maximal effect.
A short description of experiment [7]: Cell Viability - LYMP2-020 (AID 986). Further: nearly all actives have a fitted effect of over 55% in size. Further: potency means the concentration at half of the fitted maximal effect. The essentials:
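Seed 2500 cells per well and incubate 5 hr at 37 C. Add compounds at a concentration series and incubate 24 hr at 37 C. Add CellTiter-Glo, wait 30 min at RT, read luminescence, and fit a Hill curve for AC50.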

Experiment [8] can be described thus: Cell Viability - LYMP1-002 - Assay at 40 hr (AID 994).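 Further: 0% = DMSO only and full inhibition = 92 µM tetraoctylammonium bromide; nearly all actives have a fitted effect of over 60% in size.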 Put shortly: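 Cells are plated at 2500 per well and rested 5 hr at 37 C. Compounds are added and incubated 40 hr at 37 C. CellTiter-Glo reagent is added for 30 min at room temperature before luminescence is read.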
Experiment [9] has as its target Glucocorticoid receptor (Homo sapiens) (UniProt P04150). The experiment is described as follows: qHTS assay for small molecule antagonists of glucocorticoid receptor signaling (AID 588533; active means well fitted inhibition curve with a large enough effect in the signal ratio, with a control signal flat, not every such curve was filed as active; the % refers to the signal ratio;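 further: cells stimulated with 2 nM dexamethasone as agonist; on the % scale 0 is the no-effect control and ±100 the full control effect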). Put shortly: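 Antagonist-mode qHTS: compound titrations added to GRE-bla HeLa cells, then dexamethasone 2 nM final; 18 h, 37 C. CCF4 FRET fluorescence normalized to dexamethasone and DMSO; IC50 from Hill fit.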
(In qHTS, concentration-response curves come from the screen itself.)

The nature of experiment [10]: qHTS assay for small molecule antagonists of peroxisome proliferator-activated receptor delta signaling (AID 588535; active means well fitted inhibition curve with a large enough effect in the signal ratio, with a control signal flat, not every such curve was filed as active; the % refers to the signal ratio;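 on max response: cells co-treated with a PPAR-delta agonist as stimulator during compound exposure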). The following applies: HEK293T PPARd-UAS-bla, beta-lactamase FRET ratio, 18 h; 460 nm channel. The essentials: (§1)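 Inhibition of PPAR-delta response element-driven beta-lactamase expression is measured in HEK293T cells exposed to a compound titration series for 18 hrs at 37 C. Half-maximal inhibition comes from Hill equation fitting.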

Experiment [11] concerns the target Peroxisome proliferator-activated receptor delta (Homo sapiens) (UniProt Q03181). The description is as above. The essentials:
as §1

Experiment [12] concerns the target Peroxisome proliferator-activated receptor gamma (Homo sapiens) (UniProt P37231). The experiment can be described thus: qHTS assay for small molecule antagonists of peroxisome proliferator-activated receptor gamma signaling (AID 588537; active means well fitted inhibition curve with a large enough effect in the signal ratio, with a control signal flat, not every such curve was filed as active; the % refers to the signal ratio; further: potency means the concentration at half of the fitted maximal effect). The essentials:
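Compounds are tested as concentration series for inhibition of rosiglitazone-driven (50 nM) reporter expression in GeneBLAzer PPAR-gamma-UAS-bla HEK293 cells. After 16 h at 37 C, CCF4 substrate is added for 2 h at room temperature and blue/green fluorescence is measured.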

A short description of experiment [13]: qHTS assay for cell viability of HEK293 cells (AID 743288). Further: on the % scale 0 is the no-effect control and ±100 the full control effect; nearly all actives have a fitted effect of over 50% in size. The settings on record: ATP luminescence (CellTiter-Glo), 18 h; max response: stronger effect = lower value. Put shortly:
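Readout is luciferase-coupled ATP content (CellTiter-Glo luminescence, 30 min room temperature) as a measure of metabolically competent cells. Parental HEK293 cells were plated 5 h or more before compound addition, then treated 18 h at 37 C.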

A short description of experiment [14]: Cellular Toxicity (caspase-3) Hek293 (AID 664).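 Further: cells exposed to compound for 16 h at 37 °C before readout.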 The following applies: HEK293 caspase-3 activation, DMSO = 0%, 100 µM tamoxifen = 100%; at 92.2 µM (top of the series). The essentials: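 qHTS, HEK293 (human embryonic kidney), 16 h cpd exposure in complete medium. Caspase-3/7 activation = luminescence increase; normalized to DMSO/100 uM tamoxifen; Hill-fit AC50.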

Experiment [15] is described as follows: qHTS assay to identify small molecules that stimulate interleukin-8 (IL-8) secretion (AID 651758; active means well fitted activation curve with a large enough effect in the signal ratio; the % refers to the signal ratio; further: potency means the concentration at half of the fitted maximal effect). The essentials: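 Quantitative HTS in THP-1 monocytic cells at 2000 cells per well, with 16 hrs compound incubation at 37 C. IL-8 in the medium was then quantified by HTRF immunoassay, read after 1-3 hrs at room temperature.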
Experiment [16] is described as follows: MultiTox-Fluor Cytotoxicity Assay - LYMP1-002 - Live Cells (AID 955).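 Further: cells exposed to compound for 16 hours; on the % scale 0 is the no-effect control and ±100 the full control effect.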 The essentials:
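Cells were seeded at 2500 per well and incubated 5 hr. Compounds were then added for 16 hr at 37 C, followed by MultiTox-Fluor reagent for 60 min at room temperature and fluorescence reading of viable-cell protease signal.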

Experiment [17] concerns the target Estrogen receptor (Homo sapiens) (UniProt P03372). The experiment is described as follows: qHTS assay for small molecule agonists of estrogen receptor alpha signaling (AID 588514; calls by dose curve;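 further: 0% = vehicle only and 100% = reference agonist; nearly all actives have a fitted effect of over 70% in size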). Put shortly: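 Efficacy is expressed against 20 nM 17-beta-estradiol (100%) and DMSO basal (0%); EC50 from Hill equation. Assay: beta-lactamase reporter in ER-alpha-UAS-bla HEK 293 cells, 18 h compound incubation, CCF4 detection.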

A short description of experiment [18]: Cell Viability - LYMP2-013 (AID 970). Further: nearly all actives have a fitted effect of over 55% in size. Further: potency means the concentration at half of the fitted maximal effect. The essentials:
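Cytotoxicity is scored as a concentration-dependent drop in intracellular ATP in human lymphoblastoid cells after 24 hr compound exposure at 37 C. ATP is quantified by luciferase luminescence, and AC50 values come from Hill-equation modeling.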

Experiment [19] addresses Estrogen receptor (Homo sapiens) (UniProt P03372). The experiment is described as follows: qHTS assay for small molecule antagonists of estrogen receptor alpha signaling (AID 588513; active means well fitted curve in the direction sought with a large enough effect in the signal ratio, with a control signal flat, not every such curve was filed as active; the % refers to the signal ratio; further: on the % scale 0 is the no-effect control and ±100 the full control effect). The essentials:
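Antagonist mode: inhibition of 0.5 nM 17-beta-estradiol-driven beta-lactamase reporter in HEK 293 ER-alpha-UAS-bla cells, 18 h at 37C, CCF4 readout after 2 h at RT. Normalised to estradiol and DMSO; titration fitted to Hill.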

Experiment [20] has as its target Peroxisome proliferator-activated receptor gamma (Homo sapiens) (UniProt P37231). The experiment can be described thus: qHTS assay for small molecule agonists of peroxisome proliferator-activated receptor gamma signaling (AID 588536; active means well fitted curve in the direction sought with a large enough effect in the signal ratio, with a control signal flat, not every such curve was filed as active; the % refers to the signal ratio;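 further: 0% = DMSO basal wells and 100% = rosiglitazone at 2 µM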). Put shortly:
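Compound treatment: 16 h, 37 C, HEK293 GeneBLAzer cells. Detection: CCF4, 2 h RT. Values: Hill-fit EC50, efficacy as % of 2 uM rosiglitazone.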

Sequence of Peroxisome proliferator-activated receptor gamma (Homo sapiens) (P37231 whole entry, looked up): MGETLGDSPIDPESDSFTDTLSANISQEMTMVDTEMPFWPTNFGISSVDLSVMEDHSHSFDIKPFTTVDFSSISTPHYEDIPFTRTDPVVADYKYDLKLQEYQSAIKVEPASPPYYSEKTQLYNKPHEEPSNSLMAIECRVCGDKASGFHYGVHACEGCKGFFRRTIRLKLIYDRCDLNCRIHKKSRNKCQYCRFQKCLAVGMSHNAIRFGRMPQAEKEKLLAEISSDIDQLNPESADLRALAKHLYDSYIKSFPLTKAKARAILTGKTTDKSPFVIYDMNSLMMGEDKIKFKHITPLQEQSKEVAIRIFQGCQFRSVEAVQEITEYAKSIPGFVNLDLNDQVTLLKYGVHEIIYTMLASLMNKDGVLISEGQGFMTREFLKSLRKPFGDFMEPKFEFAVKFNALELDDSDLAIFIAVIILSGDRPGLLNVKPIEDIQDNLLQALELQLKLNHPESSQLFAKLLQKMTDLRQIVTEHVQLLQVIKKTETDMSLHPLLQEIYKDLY
Sequence of Peroxisome proliferator-activated receptor delta (Homo sapiens) (Q03181 whole entry, looked up): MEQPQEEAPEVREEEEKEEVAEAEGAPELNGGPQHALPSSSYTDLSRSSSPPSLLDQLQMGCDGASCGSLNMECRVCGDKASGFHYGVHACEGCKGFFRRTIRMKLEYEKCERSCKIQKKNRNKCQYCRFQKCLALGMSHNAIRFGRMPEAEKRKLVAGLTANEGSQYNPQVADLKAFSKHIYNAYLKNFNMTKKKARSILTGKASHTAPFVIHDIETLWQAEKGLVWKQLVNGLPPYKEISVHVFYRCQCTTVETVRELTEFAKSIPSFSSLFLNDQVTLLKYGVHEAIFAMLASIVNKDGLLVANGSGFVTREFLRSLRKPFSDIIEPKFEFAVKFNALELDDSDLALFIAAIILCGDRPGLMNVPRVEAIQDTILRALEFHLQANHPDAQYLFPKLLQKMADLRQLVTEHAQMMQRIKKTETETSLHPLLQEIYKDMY
Sequence of Glucocorticoid receptor (Homo sapiens) (P04150 whole entry, looked up): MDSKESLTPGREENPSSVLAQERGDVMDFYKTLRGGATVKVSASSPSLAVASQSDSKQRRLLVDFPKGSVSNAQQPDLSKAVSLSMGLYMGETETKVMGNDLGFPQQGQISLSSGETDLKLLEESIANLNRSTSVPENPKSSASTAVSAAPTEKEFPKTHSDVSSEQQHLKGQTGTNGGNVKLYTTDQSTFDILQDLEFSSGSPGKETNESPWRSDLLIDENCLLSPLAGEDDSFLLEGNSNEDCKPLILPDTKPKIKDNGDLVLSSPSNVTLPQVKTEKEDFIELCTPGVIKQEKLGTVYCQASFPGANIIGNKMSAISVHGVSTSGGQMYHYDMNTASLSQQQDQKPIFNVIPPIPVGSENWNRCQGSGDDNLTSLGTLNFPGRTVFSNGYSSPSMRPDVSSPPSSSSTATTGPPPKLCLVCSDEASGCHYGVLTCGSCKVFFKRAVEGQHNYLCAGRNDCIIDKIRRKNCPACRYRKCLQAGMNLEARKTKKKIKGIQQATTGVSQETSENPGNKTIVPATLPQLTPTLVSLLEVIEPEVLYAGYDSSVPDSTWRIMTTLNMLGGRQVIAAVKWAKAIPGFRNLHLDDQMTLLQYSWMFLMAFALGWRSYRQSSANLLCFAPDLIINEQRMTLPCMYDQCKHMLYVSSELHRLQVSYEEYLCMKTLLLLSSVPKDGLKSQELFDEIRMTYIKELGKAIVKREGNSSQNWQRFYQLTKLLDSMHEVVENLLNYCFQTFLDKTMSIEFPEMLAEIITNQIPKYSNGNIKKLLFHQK
Sequence of Estrogen receptor (Homo sapiens) (P03372 whole entry, looked up): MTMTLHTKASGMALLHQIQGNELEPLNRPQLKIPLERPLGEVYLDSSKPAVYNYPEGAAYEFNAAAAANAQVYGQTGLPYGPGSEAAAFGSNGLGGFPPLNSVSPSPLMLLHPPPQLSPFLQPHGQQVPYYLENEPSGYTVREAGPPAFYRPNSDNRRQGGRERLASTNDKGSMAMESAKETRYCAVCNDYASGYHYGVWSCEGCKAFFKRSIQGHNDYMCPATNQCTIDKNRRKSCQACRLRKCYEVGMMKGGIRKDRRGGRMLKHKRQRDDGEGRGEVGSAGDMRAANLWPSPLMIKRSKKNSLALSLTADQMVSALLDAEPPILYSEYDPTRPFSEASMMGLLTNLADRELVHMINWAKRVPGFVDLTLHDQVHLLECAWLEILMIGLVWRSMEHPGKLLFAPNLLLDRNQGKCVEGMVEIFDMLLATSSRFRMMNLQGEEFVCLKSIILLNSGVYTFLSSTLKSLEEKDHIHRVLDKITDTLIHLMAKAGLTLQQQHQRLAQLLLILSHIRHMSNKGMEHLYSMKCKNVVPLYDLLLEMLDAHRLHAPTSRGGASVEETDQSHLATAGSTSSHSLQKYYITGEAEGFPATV

Turning to `Brc1cc(Oc2cc(Br)c(Br)c(Br)c2Br)c(Br)c(Br)c1Br`, the Potency entry in [1], in [2], in experiment [3], in experiment [4], in experiment [5] and in experiment [6] was “inactive” throughout. Besides, the Potency entry in [7], in experiment [8], in experiment [9] and in [12] was “inactive” each time. The max response in experiment [10] was 14.5% and 36.5%; in experiment [13] it was -20.8% (inactive) and -10.9% (inactive). In addition, the result in experiment [11] was inactive.
As for `CCN(CC)c1ccc(N)cc1`, the caspase-3 activation in experiment [14] is 18.6% (inactive). In addition, the Potency entry in [2] is “inactive”. In addition, in experiment [15], the Potency is 37.6 µM (active).
As for `Cc1ccc(O)c(N)c1`, the Potency result in experiment [1] and in [17] was “inactive” each time. Besides, the caspase-3 activation in [14] was 1.75% (inactive). For the same molecule, the call in [16] and in experiment [11] was inactive. Further, the Potency in experiment [5] was 50.1 µM (active). Moreover, the max response in experiment [10] is -35.8%; in experiment [13], -7.01% (inactive).
In the case of `O=C(O)c1ccc([N+](=O)[O-])cc1`, the Potency entry in experiment [1], in experiment [2], in experiment [18], in experiment [6], in experiment [8] and in experiment [9] was “inactive” in each case. In addition, in experiment [14], the caspase-3 activation is 10.3% (inactive). In addition, in experiment [10], the max response came to 8.52%. Moreover, the call in [11] was inactive.
As to `Brc1cc(Br)c(Oc2cc(Br)c(Br)cc2Br)cc1Br`, the caspase-3 activation in experiment [14] was 0.345% (inactive). For the same molecule, the Potency entry in experiment [2], in [3], in experiment [18], in [4], in [5] and in experiment [6] was “inactive” each time. In [8], the Potency result is “inactive”. Further, the outcome in [16] and in experiment [19] was inactive.
`S=C(NC1CCCCC1)NC1CCCCC1`: the Potency entry in experiment [1], in experiment [2], in [3], in experiment [4], in [8] and in experiment [17] was “inactive” throughout. The Potency entry in experiment [12] was “inactive”. For the same molecule, the caspase-3 activation in experiment [14] was 3.5% (inactive). For the same molecule, the molecule was called inactive in experiment [19], in experiment [11] and in experiment [20]. For the same molecule, the max response in experiment [10] was -15.4%; in experiment [13] it was -15.2% (inactive).
Take `CC/C=C/C/C=C/C/C=C/CCCCCCCC(=O)OCC`: in [14], the caspase-3 activation was 7.96% (inactive). In addition, the Potency in [3] was 31.6 µM (active); in experiment [18], 50.1 µM (active); in experiment [4] it was 50.1 µM (active); in [7], 39.8 µM (active). The Potency entry in experiment [9] was “inactive”. Further, the outcome in experiment [20] was inactive.
On to `Oc1cc2c(cc1O)[C@H]1c3ccc(O)c(O)c3OC[C@@]1(O)C2`, for which the Potency in experiment [4] is 39.8 µM (active); in experiment [6], 25.1 µM (active). In experiment [19], the result was inactive. The Potency result in [17] is “inactive”.
With `C=C(C#N)C(=O)OCC`, the Potency entry in experiment [1], in experiment [2], in experiment [3], in [18], in experiment [5] and in experiment [6] was “inactive” throughout. Further, the Potency entry in experiment [7] and in experiment [9] was “inactive” each time. Further, the caspase-3 activation in experiment [14] was -3.19% (inactive). Further, the molecule was called inactive in [16] and in [11]. The max response in experiment [10] is -32.1%.
In the case of `O=C=Nc1ccc(Cl)c(Cl)c1`, in experiment [14], the caspase-3 activation is 9.15% (inactive). In experiment [19], the result was inactive. In [17], the Potency result is “inactive”.
Take `O=C1c2ccccc2C(=O)C1(O)O`: the Potency entry in experiment [1], in experiment [4], in [5], in experiment [7] and in experiment [17] was “inactive” each time. Also, the caspase-3 activation in experiment [14] is 0.893% (inactive). Also, the call in experiment [16] and in [19] was inactive.
As for `CN(C)c1ccc(C(=N)c2ccc(N(C)C)cc2)cc1`, the Potency entry in experiment [1] and in [9] was “inactive” each time. In addition, the Potency in experiment [7] was 39.8 µM (active); in experiment [12] it was 14.1 µM (active); in experiment [15] it was 66.8 µM (active). Moreover, the result in [19] was inactive.
